The record followed here is PubChem BioAssay (EPA / NIEHS).

Records with an inconclusive call do not appear. Calls of active or inactive are those of the source. The calls were made as follows: active = hit-call score of the fitted dose curve at least 0.9, where 1 is the maximum; inconclusive = response in the unintended direction; inactive = score below 0.9.

human Dopamine Transporter (DAT), SLC6A3 (gene 6531), sequence (Q01959 whole entry, looked up): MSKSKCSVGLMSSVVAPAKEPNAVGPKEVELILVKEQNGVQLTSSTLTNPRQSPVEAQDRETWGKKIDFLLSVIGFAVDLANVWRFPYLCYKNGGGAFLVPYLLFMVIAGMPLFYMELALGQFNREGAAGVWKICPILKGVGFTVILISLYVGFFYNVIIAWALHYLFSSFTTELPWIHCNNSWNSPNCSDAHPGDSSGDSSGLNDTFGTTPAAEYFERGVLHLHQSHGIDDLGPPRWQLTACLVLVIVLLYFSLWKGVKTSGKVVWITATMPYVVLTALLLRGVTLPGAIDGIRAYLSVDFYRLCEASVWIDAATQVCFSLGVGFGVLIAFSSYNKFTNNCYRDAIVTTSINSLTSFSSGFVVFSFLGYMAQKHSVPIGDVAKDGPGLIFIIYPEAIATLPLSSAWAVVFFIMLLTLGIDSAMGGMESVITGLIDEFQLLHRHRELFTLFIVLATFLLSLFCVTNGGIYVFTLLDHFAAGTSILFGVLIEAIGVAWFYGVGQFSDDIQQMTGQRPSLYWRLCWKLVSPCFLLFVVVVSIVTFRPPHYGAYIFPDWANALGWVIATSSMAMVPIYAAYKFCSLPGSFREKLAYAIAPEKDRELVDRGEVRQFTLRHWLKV

This assay addresses human Dopamine Transporter (DAT), SLC6A3 (gene 6531) (UniProt Q01959). Kind of assay: NVS_TR_hDAT: NovaScreen (NVS) Transporter Assay for human Dopamine Transporter (DAT) (AID 2283374).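 Also: activity means loss of bound radioligand signal relative to DMSO.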 Here is the method: NVS_TR_hDAT is a biochemical, single-readout assay that uses extracted gene-proteins in a cell-free assay. Measurements were taken 1 hour after chemical dosing in a 96-well plate.NVS_TR_hDAT is one of one assay component(s) measured or calculated from the NVS_TR_hDAT assay. It is designed to make measurements of radioligand binding, a form of binding reporter, as detected with scintillation counting signals by Filter-based radiodetection technology.Data from the assay component NVS_TR_hDAT was analyzed into 1 assay endpoint. This assay endpoint, NVS_TR_hDAT, was analyzed in the positive analysis fitting direction relative to DMSO as the negative control and baseline of activity. Using a type of binding reporter, loss-of-signal activity can be used to understand changes in the binding as they relate to the gene SLC6A3. Furthermore, this assay endpoint can be referred to as a primary readout, because the performed assay has only produced 1 assay endpoint. To generalize the intended target to other relatable targets, this assay endpoint is annotated to the transporter intended target family, where the subfamily is neurotransmitter transporter.
Binding assays used specific radioligands (tritiated, iodinated) with non-radioactive competitive displacement ligands in agonist or antagonist protocols (as indicated) and various reference compounds and inhibitors to titrate specific binding to receptors and transporters. Most enzyme assays (CYPs, kinases, phosphatases, proteases, HDACs) used recombinant protein and specific substrates (fluorescence mostly, some colorimetric and radioactive) and inhibitors, followed by a biochemical separation of substrate and product. All assays for the biochemical HTS were initially run in duplicate at a single concentration (10 uM for CYP450 assays and 25 uM for all others). […] Each assay was run with positive and negative controls, and concurrent controls on every plate. The follow-up (secondary) screen tested active chemical-pairs in concentration series, as well as a few additional assays not tested in the primary screen, some selected negative inactives, and several cases re-run in the concentration series for confirmatory purposes.
On to `OCCOCCOCCO`, for which the AC50 was 6.63 µM (active).

As for `COc1cc(C(C)C)c2c(c1)S(=O)(=O)N(COc1cc(=O)n3cccc(OCCN4CCCCC4)c3n1)C2=O`, the AC50 is 2.87 µM (active). The same measure, in the same setting: to `c1ccc(C(O[C@@H]2CCCN(CCc3ccc4c(c3)OCO4)C2)c2ccccc2)cc1` belongs 0.063 µM (active). As for `CCn1nc(C)c2c1C(=O)NCC(c1ccc(O)cc1)=N2`, the outcome was inactive. Consider `C=CCc1cc(S(=O)(=O)c2ccc(O)c(CC=C)c2)ccc1O`, for which the AC50 is 7.48 µM (active). As to `OCc1ccccc1`, the call was inactive. Consider `CC[C@H](C)C(=O)O[C@H]1C[C@H](O)C=C2C=C[C@H](C)[C@H](CC[C@@H](O)C[C@@H](O)CC(=O)O)[C@H]21`, for which the result was inactive. As for `CC(C)c1nnc2ccc(-c3ocnc3-c3cc(F)ccc3F)cn12`, the molecule was classed as inactive. For the molecule `CCCOc1ccc(S(=O)(=O)N2CCN(CC)CC2)cc1-c1nc2c(CC)n(Cc3ccccn3)nc2c(=O)[nH]1`, the AC50 was 25 µM (active). Still for that read-out and setting: with `CCN(CC)C(=S)SSC(=S)N(CC)CC` the figure was 10.4 µM (active). Consider `OC(CCl)CCl`, for which the call was inactive. As for `Cc1nccn1-c1ccc(Sc2cccc(C3(C(N)=O)CCOCC3)c2)cc1`, the AC50 is 6.99 µM (active). The same measure, in the same setting: to `O=C(NO)C1(NS(=O)(=O)c2ccc(Oc3ccc(F)cc3)cc2)CCOCC1` belongs 8.77 µM (active). `CCCCCCCCCC`: the molecule was classed as inactive. On the same count and under the same terms, to `CCCCC(CC)C(=O)OCCOCCOCCOC(=O)C(CC)CCCC` (stereo not given) belongs “inactive”.
